# Measurements reported in PubChem BioAssay AID588591 (National Center for Advancing Translational Sciences (NCATS), 2011).
# About 4,700 (1.2%) of roughly 390,000 compounds were called active. Entries that show only a call come without a potency. About 4% were inconclusive and are not listed. The call rests on the fitted dose curve; in most records, active means well fitted inhibition curve with a large enough effect; inconclusive means small, poorly fitted or top-dose-only effect, or another doubt; inactive means no such curve, though single readings can be large or run the other way. This excerpt belongs to a sample that is enriched for actives.
# Target: DNA polymerase eta (Homo sapiens) (UniProt Q9Y253)
# Sequence (Q9Y253 whole entry, looked up): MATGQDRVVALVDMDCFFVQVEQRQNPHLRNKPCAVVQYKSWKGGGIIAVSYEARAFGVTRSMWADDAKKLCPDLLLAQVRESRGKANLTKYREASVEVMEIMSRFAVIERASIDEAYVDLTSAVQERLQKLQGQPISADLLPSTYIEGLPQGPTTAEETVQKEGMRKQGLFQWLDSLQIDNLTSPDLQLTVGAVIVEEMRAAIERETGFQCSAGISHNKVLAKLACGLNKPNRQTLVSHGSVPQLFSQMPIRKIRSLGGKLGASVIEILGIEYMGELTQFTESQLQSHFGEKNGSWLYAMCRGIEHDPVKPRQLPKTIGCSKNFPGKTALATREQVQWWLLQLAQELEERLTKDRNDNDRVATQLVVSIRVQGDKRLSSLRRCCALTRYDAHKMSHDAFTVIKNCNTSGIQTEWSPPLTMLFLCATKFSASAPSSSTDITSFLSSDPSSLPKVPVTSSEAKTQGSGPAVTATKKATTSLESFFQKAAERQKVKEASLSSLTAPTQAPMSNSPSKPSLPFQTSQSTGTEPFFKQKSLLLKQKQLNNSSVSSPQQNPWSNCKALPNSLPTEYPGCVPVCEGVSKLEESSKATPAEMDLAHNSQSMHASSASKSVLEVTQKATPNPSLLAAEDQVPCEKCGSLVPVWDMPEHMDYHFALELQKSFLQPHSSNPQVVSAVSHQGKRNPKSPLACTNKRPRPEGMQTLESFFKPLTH
# Assay: qHTS for Inhibitors of Polymerase Eta
# Conditions: recombinant Pol eta, fluorescent DNA replication assay; series mostly up to 114 µM
# Procedure, shortened: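 Pol eta at 10 nM preincubated with compounds 15 min at room temperature; reaction started with fluorescent substrate (50 nM final) and read kinetically at 0 and 10 min.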
# Potency means the concentration at half of the fitted maximal effect.
row,Compound,Potency
1,Cc1c(CC(=O)N2CCN(C(=O)C3COc4ccccc4O3)CC2)c(=O)oc2c(O)c(O)ccc12 (stereo not given),2 µM (active)
2,Cc1oc2ccc(O)c(CN3CCCCC3)c2c1C(=O)Nc1cccc(C(F)(F)F)c1,inactive
3,CN1CCOC1c1ccc(C2OCCN2C)cc1 (stereo not given),20 µM (active)
4,COc1cc(OC)c(NC(=O)N2CC3CCCN3c3ccccc32)cc1Cl (stereo not given),inactive
5,O=C(CN1CCSc2ccccc21)N1CCN(c2ccccc2)CC1,inactive
6,Cc1ccccc1NC(=O)c1ccc(COc2ccc3c(C)cc(=O)oc3c2)cc1,inactive
7,Cc1ccc(Cl)cc1-n1ncc2c(N3CCC(C(N)=O)CC3)ncnc21,inactive
8,N#Cc1ccccc1CN1C(=O)S/C(=C/c2cccn2-c2cccc(C(=O)O)c2)C1=O,3.16 µM (active)
9,Cc1cccc(NC(=O)CSCC(=O)Nc2nnc(C3CC3)s2)c1,inactive
10,COc1ccc(-n2ccnc(NCCc3ccc(Cl)cc3)c2=O)cc1OC,inactive
11,Cc1ccc(C)c2c1cc(C)c1nnc(SCC(=O)Nc3cccc(C(=O)O)c3)n12,inactive
12,COc1ccccc1N1CC(C(=O)Nc2nnc(SCC(=O)NC(C)C)s2)CC1=O (stereo not given),inactive
13,Cc1cc(C)c2oc(C(=O)Nc3ccc(S(=O)(=O)N(C)c4ccccc4)cc3)cc(=O)c2c1,inactive
14,CCNC(=O)CC1C(=O)N(c2ccc(F)cc2)C(=O)N1Cc1ccc(C)cc1 (stereo not given),inactive
15,Cc1cc(C)c(C(=O)CSc2nc(C)cc(=O)[nH]2)c(C)c1,inactive
16,Nc1ccc2[nH]c(=S)sc2c1,22.4 µM (active)
17,Cc1ccc(Cn2cc(CCC(=O)NCc3ccc(OC(C)C)cc3)c3ccccc32)cc1,inactive
18,COCCNc1ncnc2c1c(-c1ccccc1)cn2-c1ccc(C)c(Cl)c1,inactive
19,COc1ccc(C2C(=O)N(C3CCCCC3)CC(=O)N2Cc2ccccc2Cl)cc1OC (stereo not given),inactive
20,O=C(CN1C(=O)CCn2nc(-c3ccccc3)cc21)NCc1ccccc1,inactive

row,Compound,Potency
1,COc1ccc(C(=O)Nc2nonc2-c2ccc(OC)c(OC)c2)cc1Cl,inactive
2,COc1ccc(-c2ccc(=O)n(CC(=O)Nc3ccc(Br)cc3F)n2)cc1,inactive
3,COc1ccc(CNC(=O)c2ccc3c(c2)nc2n3CCOC2)c(OC)c1,inactive
4,COc1ccc(-c2cc(=O)c3c(O)cc(O[C@@H]4O[C@H](CO[C@@H]5O[C@@H](C)[C@H](O)[C@@H](O)[C@H]5O)[C@@H](O)[C@H](O)[C@H]4O)cc3o2)cc1O,79.4 µM (active)
5,CC1(c2ccccc2Cl)NC(=O)N(CC(=O)NC(=O)NCc2ccco2)C1=O (stereo not given),inactive
6,Cc1ccc(N(Cc2ccccc2O)C(=O)c2ccccc2F)cc1,inactive
7,COc1cc(C)ccc1OCCSc1nc2ccc(NC(=O)c3ccc(C)cc3)cc2s1,inactive
8,O=C(O)CN1c2cccc3cccc(c23)S1(=O)=O,28.2 µM (active)
9,Cc1ccccc1CNC(=O)C(=O)NCC(c1cccs1)S(=O)(=O)c1cccs1 (stereo not given),inactive
10,CCc1cccc(NC(=O)CSc2nccn2C)c1,inactive
11,Cc1ccccc1-c1nc(SCC(=O)N(C)c2ccccc2)c2c(=O)n(C)c(=O)n(C)c2n1,inactive
12,Cc1csc(SCC(=O)Nc2sccc2C#N)n1,79.4 µM (active)
13,O=C(O)c1ccc2c(=O)n3c(nc2c1)/C(=C/c1ccc(OC(F)F)cc1OC(F)F)CC3,inactive
14,CC(C)C1N=C2c3ccccc3N=C(SCC(=O)c3ccc(O)c(O)c3)N2C1=O (stereo not given),2.24 µM (active)
15,O=C(Nc1ccc(F)cc1)c1cccnc1N1CCOCC1,inactive
16,Cc1csc2nc(COC(=O)c3ccc(NC(=O)COc4ccccc4F)cc3)cc(=O)n12,inactive
17,COc1cc(OC)cc(C(=O)Nc2nnc(SCC(=O)NCC3CCCO3)s2)c1 (stereo not given),inactive
18,Cc1cccc(NC(=O)C2CCN(C(=O)NC3CCCCC3)CC2)c1,inactive
19,Cc1cc(C(=O)N/N=C/c2ccc(O)c([N+](=O)[O-])c2)c(C)n1-c1ccc(F)cc1,8.91 µM (active)
20,Cc1ccccc1CSc1nnc(-c2ccccc2)c(=O)[nH]1,inactive

row,Compound,Potency
1,CCOC(=O)c1c(N)n(-c2cccc(C)c2C)c2nc3ccccc3nc12,inactive
2,CCOc1ccc(NC(=O)c2ccc(NC(=O)COC(=O)c3ccc(NC(=O)CC#N)cc3)cc2)cc1,1.26 µM (active)
3,O=C(CSc1nc(O)c(Cc2ccccc2)c(=O)[nH]1)Nc1nc2c(s1)CCCC2,inactive
4,COc1ccccc1Nc1c2c(nc3ccc(NC(=O)/C=C/c4cc(OC)c(OC)c(OC)c4)cc13)CCCC2,inactive
5,Cc1ccc(-n2nc(C)c3c(C)cc(=O)n(CC(=O)Nc4ccc(C(C)C)cc4)c32)cc1,inactive
6,O=C1COc2c1ccc(O)c2O,22.4 µM (active)
7,CC(Oc1ccccc1)C(=O)NN1Cc2ccccc2C1=N (stereo not given),inactive
8,NS(=O)(=O)c1ccc2nc(NC(=O)CS(=O)(=O)c3ccc(F)cc3)sc2c1,79.4 µM (active)
9,Cc1ccc(-c2ccc(/C=C(\C#N)C(N)=S)o2)c([N+](=O)[O-])c1,inactive
10,CCSc1ncnc2c(C#N)c3n(c12)CCCCC3,inactive
11,COc1ccc(NC(=O)COCc2cc(-c3ccco3)on2)cc1,inactive
12,Cc1ccc(-c2nn(-c3ccccc3)cc2/C=C2\SC(=S)N(CCCCCC(=O)O)C2=O)o1,44.7 µM (active)
13,COc1cc(C(=O)N2CCN(C(=O)COc3cccc(C)c3)CC2)cc(OC)c1OC,inactive
14,O=C(NCCCO)C(=O)Nc1c2c(nn1-c1ccc(F)cc1)CSC2,inactive
15,O=C(Nc1nnc(S(=O)(=O)N2CCOCC2)s1)c1cccc(Br)c1,inactive
16,O=C(O)/C(=C/c1c(C(=O)O)[nH]c2cc(Cl)cc(Cl)c12)c1ccccc1,inactive
17,COc1ccccc1CNC(=O)c1ccccc1NC(=O)c1nsc2ccccc12,inactive
18,Cc1cccc(OCCCC(=O)Nc2sc3c(c2C(N)=O)CCC(C)C3)c1 (stereo not given),inactive
19,Cc1ccc(C(=O)N/C(=C\c2ccco2)C(=O)N2CCSCC2)cc1C,inactive
20,CCOC(=O)C1CCN(C(=O)CSc2c3c(nc4ccc(Cl)cc24)CCCC3)CC1,inactive
